Source: PubChem (National Center for Advancing Translational Sciences (NCATS))
DT40 TDP1 CPT = qHTS for Inhibitors of human tyrosyl-DNA phosphodiesterase 1 (TDP1): qHTS in cells in presence of CPT. chicken DT40 Tdp1-/-;hTDP1 cells + 20 nM CPT, ATP luminescence, 48 h. Potency, µM (series often up to 46.2 µM), without a hit: at the highest dose activity change, negative = growth inhibition, usual class: inhibitors. 12% of 420,000 active. AID 686979, 2013; note: potency is the fitted concentration of half-maximal effect; nearly all actives have a fitted effect of over 55% in size
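Chicken DT40 Tdp1-/- cells complemented with human TDP1, 400 cells/well, exposed to compounds plus 20 nM camptothecin for at least 48 h at 37 C; viability read as ATP content by CellTiter-Glo luminescence.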
IL1B secr inh = qHTS for Inhibitors of Inflammasome Signaling: IL-1-beta AlphaLISA Primary Screen; 4.7% of 360,000 active; activity change, % at 57.5 µM; THP-1 LPS/ATP IL-1B secretion, AlphaLISA, 16 h; hits give low values; in the data active = activity change below about -50%; inconclusive = mostly about -30% to -49%
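Secreted IL-1B measured by AlphaLISA bead assay after 16 h compound exposure of THP-1 cells; compounds (final up to 57.5 uM) added 1 h before LPS (250 ng/mL) and ATP (1.25 mM) stimulation; lower signal means less secretion.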
DT40 TDP1 no CPT = qHTS for Inhibitors of human tyrosyl-DNA phosphodiesterase 1 (TDP1): qHTS in cells in absence of CPT; DT40 Tdp1-/- hTDP1 cells, no CPT, ATP luminescence, 48 h; Potency, µM (doses to about 46.2 µM), for the others: at the top dose activity change, negative = growth inhibition, actives largely listed as inhibitors; 15% of 420,000 active; AID 686978, 2013; note: potency is the fitted concentration of half-maximal effect; nearly all actives have a fitted effect of over 55% in size
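Camptothecin absent (DMSO only). Human TDP1-complemented DT40 knockout cells, 400 cells/well, 37 °C for minimum 48 hr; ATP measured via CellTiter-Glo, 30 min dark incubation, luminescence.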
HT1080 IDH1KD tx = qHTS for induction of synthetic lethality in tumor cells producing 2HG: qHTS for the HT-1080-IDH1KD cell line; Potency, µM (titrated, usually from 46.1 µM), for the others: at the highest dose activity, negative = toxicity, usual class: cytotoxic; 2% of 360,000 active; AID 686971, 2013; HT-1080 IDH1 knockdown viability, ATP luminescence, 48 h;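 note: potency is the fitted concentration of half-maximal effect; 0% = DMSO wells and -100% = cell-free medium wells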
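Cytotoxicity counter-line: IDH1KD HT-1080, 48 h, CellTiter-Glo. Curves classed by r2, magnitude and activity.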
ELG1 repair inh = qHTS screen for small molecules that inhibit ELG1-dependent DNA repair in human embryonic kidney (HEK293T) cells expressing luciferase-tagged ELG1. Potency, µM (titrated, usually from 46.1 µM), for the others: at the highest dose activity change, negative = inhibition, actives largely listed as inhibitors. 2.3% of 330,000 active. HEK293T ELG1-luciferase reporter, luminescence, 16 h; DNA damage induced by 5-fluorouridine; note: potency is the fitted concentration of half-maximal effect; nearly all actives have a fitted effect of over 55% in size
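Cells (2,000 per well) received 5-fluorouridine plus test compound or DMSO and were incubated 16 hr at 37 °C, 5% CO2. Luciferase activity was read by luminescence 30 min after ONE-Glo addition; signal suppression marked inhibition of damage-induced ELG1 function.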
HT1080NT lethal = qHTS for induction of synthetic lethality in tumor cells producing 2HG: qHTS for the HT-1080-NT fibrosarcoma cell line; HT-1080-NT fibrosarcoma viability, CellTiter-Glo ATP luminescence, 48 h; Potency, µM (highest dose often 46.1 µM), for inactives: top-dose activity, negative = less viability, actives largely listed as cytotoxic; 1.6% of 360,000 active;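 note: NT is the 2HG producing partner of a matched IDH1 knockdown line; potency is the fitted concentration of half-maximal effect; 0% = DMSO-treated cells and -100% = media-only wells without cells; nearly all actives have a fitted effect of over 55% in size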
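Luminescent CellTiter-Glo readout after 48 hours of compound exposure at 37 degrees C defined viability of HT-1080-NT cells. Activity was normalized to DMSO wells and cell-free media wells; concentration-response curves were fitted and assigned curve classes.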
Starred values were filed as active, the others as inactive; [ ] = another dose, or the depositor's remark. This is a sample that favours compounds with a hit; in the whole collection about 19% have one here. Unless noted, calls come from the whole dose curve; as a rule, active = well fitted curve in the direction sought with a large enough effect; inconclusive = small, poorly fitted or top-dose-only effect, or another doubt; inactive = no such curve, though single readings can be large; an effect the other way counts as inactive or inconclusive. Unless noted, % is set by controls: 0 for no effect and ±100 for the full control effect.

How did Cc1cc(N2CCN(C)CC2)nc2ccc(NC(=S)NCc3cccs3)cc12 do in these assays?
DT40 TDP1 CPT: inconclusive; IL1B secr inh: -77.4*; DT40 TDP1 no CPT: inconclusive; HT1080 IDH1KD tx: 23.1µM*; ELG1 repair inh: 4.1%; HT1080NT lethal: 18.4µM*

What do the screens show for `CCC(C)NC(=O)Cn1c(=O)n(-c2ccc(Cl)c(Cl)c2)c(=O)c2c(C)c(C(=O)N(CC)CC)sc21` (stereo not drawn)?
DT40 TDP1 CPT: -24.7%; DT40 TDP1 no CPT: inconclusive

Results for CCN(c1ccccc1)S(=O)(=O)c1c(C)nc2scc(C)n2c1=O ?
DT40 TDP1 CPT: 3.2%; DT40 TDP1 no CPT: -17.9%

Results for COc1cccc(OCc2ccc(Cl)cc2)c1C#N ?
DT40 TDP1 CPT: inconclusive; IL1B secr inh: -2.0; DT40 TDP1 no CPT: 18.4µM*; HT1080 IDH1KD tx: -6.7%; ELG1 repair inh: inconclusive; HT1080NT lethal: -14.2%

Results for CCC(=O)Nc1sc2c(c1C#N)CCC2 ?
DT40 TDP1 CPT: -7.1%; IL1B secr inh: 23.5; DT40 TDP1 no CPT: -18.4%; HT1080 IDH1KD tx: -0.2%; ELG1 repair inh: -3.2%; HT1080NT lethal: 11.6%

Results for O=C(NC1CCN(Cc2ccccc2)CC1)c1cc(S(=O)(=O)Nc2ccc(F)cc2)ccc1Cl ?
DT40 TDP1 CPT: 23.1µM*; IL1B secr inh: -68.5*; DT40 TDP1 no CPT: 14.6µM*; HT1080 IDH1KD tx: 9.4%; ELG1 repair inh: 0.3%; HT1080NT lethal: -0.2%

How did CC1CCCC(C)N1C(=O)COC(=O)CNC(=O)c1ccccc1 (stereo not drawn) do in these assays?
DT40 TDP1 CPT: -4.5%; IL1B secr inh: -8.3; DT40 TDP1 no CPT: -13.3%; HT1080 IDH1KD tx: 6.5%; ELG1 repair inh: 9.7%; HT1080NT lethal: 0.6%

What do the screens show for `Cc1nc(NCc2ccccc2)c2cc[nH]c2n1`?
DT40 TDP1 CPT: inconclusive; IL1B secr inh: -14.1; DT40 TDP1 no CPT: 11.6µM*; HT1080 IDH1KD tx: -0.1%; ELG1 repair inh: -15.6%; HT1080NT lethal: 1.9%

What do the screens show for `Cc1ccc2cc(C#N)c(N3CCCN(S(=O)(=O)c4ccc(F)cc4)CC3)nc2c1`?
DT40 TDP1 CPT: inconclusive; IL1B secr inh: -12.9; DT40 TDP1 no CPT: 14.6µM*; HT1080 IDH1KD tx: 9.7%[9.24 µM]; ELG1 repair inh: inconclusive; HT1080NT lethal: 8.0%

How did O=[N+]([O-])c1ccc(CN2CCN(c3ncccn3)CC2)cc1 do in these assays?
DT40 TDP1 CPT: -16.2%; IL1B secr inh: -9.9; DT40 TDP1 no CPT: -5.8%; HT1080 IDH1KD tx: 0.0%; ELG1 repair inh: 6.5%; HT1080NT lethal: -3.3%

How did CCN(CC)c1ncnc2c1ncn2[C@H]1CN(Cc2ccco2)C[C@@H](CO)O1 do in these assays?
DT40 TDP1 CPT: inconclusive; IL1B secr inh: -15.7; DT40 TDP1 no CPT: -18.2%; HT1080 IDH1KD tx: 9.3%; HT1080NT lethal: 19.2%

What do the screens show for `CN(CC(=O)Nc1ccc(Cl)cc1)C(=O)c1cccc(S(=O)(=O)NCc2ccccc2)c1`?
DT40 TDP1 CPT: inconclusive; IL1B secr inh: -9.9; DT40 TDP1 no CPT: inconclusive; HT1080 IDH1KD tx: -18.1%; ELG1 repair inh: -20.6%; HT1080NT lethal: -1.5%

What do the screens show for `O=C(O)c1ccccc1C(=O)c1cccc2ccccc12`?
DT40 TDP1 CPT: 2.8%; IL1B secr inh: 17.7; DT40 TDP1 no CPT: 0.1%; HT1080 IDH1KD tx: 18.5%; ELG1 repair inh: 9.4%; HT1080NT lethal: 10.7%

Results for CCNC(=O)C(=O)N/N=C/c1cc([N+](=O)[O-])ccc1O ?
DT40 TDP1 CPT: 14.6µM*; IL1B secr inh: 0.0; DT40 TDP1 no CPT: inconclusive; HT1080 IDH1KD tx: inconclusive; ELG1 repair inh: inconclusive; HT1080NT lethal: -20.0%

Results for CCOc1ccccc1C(=O)N/N=C/c1ccoc1 ?
DT40 TDP1 CPT: 6.7%; IL1B secr inh: 0.0; DT40 TDP1 no CPT: 19.8%; HT1080 IDH1KD tx: 14.1%; ELG1 repair inh: 0.8%; HT1080NT lethal: 10.0%

How did O=C(c1ccc(S(=O)(=O)N2CCCCC2)cc1)N(c1ccccn1)C1CCCCC1 do in these assays?
DT40 TDP1 CPT: 23.1µM*; IL1B secr inh: 2.4; DT40 TDP1 no CPT: inconclusive; HT1080 IDH1KD tx: 26.6%; ELG1 repair inh: 1.9%; HT1080NT lethal: 24.1%

What do the screens show for `CCOC(=O)CSc1nc2ccc(C)cc2cc1C#N`?
DT40 TDP1 CPT: -23.4%; IL1B secr inh: 17.0; DT40 TDP1 no CPT: -20.9%; HT1080 IDH1KD tx: 12.7%[9.24 µM]; ELG1 repair inh: inconclusive; HT1080NT lethal: 4.2%

Results for COc1ccccc1N1CCN(S(=O)(=O)c2c(C)sc3ncn(CC(=O)Nc4ccc(C(F)(F)F)cc4)c(=O)c23)CC1 ?
DT40 TDP1 CPT: 16.4µM*; DT40 TDP1 no CPT: inconclusive

Results for Cc1ccc(-c2[nH]c3cc(C(N)=O)ccc3c(=O)c2O)cc1 ?
DT40 TDP1 CPT: inconclusive; IL1B secr inh: 59.4; DT40 TDP1 no CPT: 18.4µM*; HT1080 IDH1KD tx: 1.6%; ELG1 repair inh: 1.9%; HT1080NT lethal: 3.7%

What do the screens show for `COc1cc(-c2nnc(COC(=O)C3c4ccccc4Oc4ccccc43)o2)cc(OC)c1OC`?
DT40 TDP1 CPT: inconclusive; IL1B secr inh: 15.2; DT40 TDP1 no CPT: inconclusive; HT1080 IDH1KD tx: 3.5%; ELG1 repair inh: inconclusive; HT1080NT lethal: 0.2%

Results for Cc1cc(NC(=O)NCc2ccc3c(c2)CCN3C(=O)c2ccccc2)ccc1Br ?
DT40 TDP1 CPT: inconclusive; DT40 TDP1 no CPT: 16.4µM*
